Assay results as given in PubChem BioAssay (Tox21).
Results filed as inconclusive are left out. Activity calls are given as the source filed them. Unless noted, the call rests on the fitted dose curve.

Legend:
[1] = Nuclear factor erythroid 2-related factor 2/antioxidant responsive element (Nrf2/ARE) small molecule agonists: qHTS cell viability counter screen in human keratinocytes (AID 1919968; active means well fitted curve in the direction sought with a large enough effect in the repeat runs; an effect the other way counts as inactive or inconclusive; further: nearly all actives have a fitted effect of over 55% in size)
How it was run: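 Measured as CellTiter-Fluor fluorescence, this readout tracks cytotoxicity in the same wells as the ARE-luciferase screen. HaCaT reporter cells (1,500/well) received compounds after a 5 h pre-incubation and were exposed for 23 h.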

[2] = target: Gonadotropin-releasing hormone receptor (Homo sapiens) (UniProt P30968); test: Human gonadotropin-releasing hormone receptor (GnRHR) small molecule agonists, calcium flux assay in GnRHR-HEK293 cells (AID 1920063); further: nearly all actives have a fitted effect of over 35% in size
How it was run: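 Fluorescence kinetics (480 nm excitation, 540 nm emission; 3 min, 1 s steps) report calcium mobilisation in human GnRHR-HEK293 cells in agonist mode. Dye incubation: 1 h, 37 C.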

[3] = target: KiSS-1 receptor (Homo sapiens) (UniProt Q969F8); test: Human kisspeptin (KISS1R) small molecule agonists, calcium flux assay in KISS1R-HEK293 cells (AID 1920064; active means well fitted curve in the direction sought with a large enough effect in the repeat runs; an effect the other way counts as inactive or inconclusive)
How it was run: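 Measures KISS1R agonism through calcium-sensitive dye fluorescence in stably transfected HEK293 cells, read for 3 min after pin-tool compound delivery; 15-point titrations in triplicate.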

[4] = G protein-coupled receptor (GPCR) small molecule agonists, calcium flux assay: HEK293 wild type cell line counter screen (AID 1920065)
How it was run: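 Readout: fluorescence at 480 nm excitation/540 nm emission, sampled at 1 s intervals for 3 min. Cells had been cultured 18 h, then dye-loaded 1 h at 37 C before compound or ATP addition.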

[5] = p53 small molecule agonists, cell-based qHTS assay with human liver microsomes (AID 1963577);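 further: p53 response element beta-lactamase reporter cells with liver microsomes plus NADPH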
How it was run: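 16 h, 37 C exposure of p53RE-bla cells to compounds with human liver microsomes and NADPH (0.5 mg/mL final each); detection via LiveBLAzer mixture, 2 h dark at room temperature.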

[6] = p53 small molecule agonists, cell-based qHTS assay with rat liver microsomes (AID 1963578)
How it was run: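 With rat liver microsomes and NADPH present (0.5 mg/mL final each), p53RE-bla cells are treated with compound for 16 h at 37 C. LiveBLAzer detection mixture is then applied for 2 h at room temperature in the dark.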

[7] = p53 small molecule agonists, cell-based qHTS assay with human liver microsomes: qHTS cell viability counter screen (AID 1963579); further: nearly all actives have a fitted effect of over 45% in size
How it was run: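 In this multiplexed counter screen, the reporter plates were subsequently treated with CellTiter-Glo so that cell viability, reflected by luminescence, could be recorded for p53RE-bla cells dosed 16 h with compounds under microsomal activation (HLM and NADPH).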

[8] = p53 small molecule agonists, cell-based qHTS assay with rat liver microsomes: qHTS cell viability counter screen (AID 1963580); further: nearly all actives have a fitted effect of over 45% in size
How it was run: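 p53RE-bla HCT-116 cells were exposed 16 h at 37 C to compounds with rat liver microsomes (0.5 mg/mL) and NADPH (0.5 mg/mL). Viability was measured in the same wells as ATP content by CellTiter-Glo luminescence.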

[9] = p53 small molecule agonists, cell-based qHTS assay: qHTS cell viability counter screen (AID 1963581); further: nearly all actives have a fitted effect of over 45% in size
How it was run: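 In the same plates used for the p53 bla reporter, HCT-116 cells given compounds for 16 h at 37 C received CellTiter-Glo; luminescence was recorded 30 min later at room temperature.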

[10] = p53 small molecule agonists, cell-based qHTS assay (AID 1963582; active means well fitted activation curve with a large enough effect in the signal ratio in the repeat runs, not every such curve was filed as active; the % refers to the signal ratio)
How it was run: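 Compounds are pin-transferred in DMSO onto p53RE-bla cells and incubated 16 h at 37 C. The B/G FRET beta-lactamase substrate is then applied for 2 h at RT and fluorescence recorded.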

[11] = target: 5-hydroxytryptamine receptor 2A (Homo sapiens) (UniProt P28223); test: 5-hydroxytryptamine receptor 2A (HTR2A) small molecule antagonists, cell-based qHTS assay (AID 1963586); further: nearly all actives have a fitted effect of over 45% in size
How it was run: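 Antagonist-mode intracellular calcium assay: DOI (4 nM) added after 5 min compound pre-incubation at room temperature to dye-loaded HTR2A-CHO cells. Fluorescence followed for 3 min, sampled every second.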

[12] = target: Muscarinic acetylcholine receptor M1 (Homo sapiens) (UniProt P11229); test: Cholinergic receptor muscarinic 1 (CHRM1) small molecule antagonists, cell-based qHTS assay (AID 1963588); further: nearly all actives have a fitted effect of over 40% in size
How it was run: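 CHRM1-CHO calcium-flux assay, antagonist mode. Cells were seeded 18 h, dye-loaded 1 h at 37 C and given compound for 5 min at RT, then acetylcholine was added at 50nM. FDSS fluorescence was read 3 min; 15 concentrations, three runs.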

[13] = target: Muscarinic acetylcholine receptor M1 (Homo sapiens) (UniProt P11229); test: Cholinergic receptor muscarinic 1 (CHRM1) small molecule agonists, cell-based qHTS assay (AID 1963589); further: nearly all actives have a fitted effect of over 35% in size
How it was run: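 Each compound was tested at 15 concentrations across three independent runs on dye-loaded CHO cells stably expressing human CHRM1, reading intracellular calcium fluorescence kinetically at 1 sec intervals.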

[14] = cAMP Responsive Elements (CRE) small molecule agonists, cell-based qHTS assay (AID 1963590)
How it was run: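 Cell line: CRE-bla HEK 293T; medium DMEM/10% dialyzed FBS/0.1 mM NEAA/1 mM pyruvate/25 mM HEPES; 3 h compound exposure; beta-lactamase FRET readout after 2 h substrate loading at RT.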

[15] = cAMP Responsive Elements (CRE) small molecule antagonists, cell-based qHTS assay (AID 1963591; active means well fitted inhibition curve with a large enough effect in the signal ratio in the repeat runs, not every such curve was filed as active; the % refers to the signal ratio)
How it was run: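 Inhibition of NKH477-driven (0.25 uM final) CRE-beta-lactamase signal in HEK293T cells, 3 h compound exposure at 37 °C, detected by FRET substrate fluorescence.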

[16] = target: Beta-2 adrenergic receptor (Homo sapiens) (UniProt P07550); test: Adrenergic beta2 receptor (ADRB2) small molecule antagonists, cell-based qHTS assay (AID 1963592); further: series mostly up to about 92 µM; nearly all actives have a fitted effect of over 50% in size
How it was run: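 Cells (CHO, stable ADRB2 overexpression) incubated 18-20hr at 37C; compounds added from DMSO; agonist mix (1nM isoproterenol, 100uM IBMX, 25uM Ro-20-1724) added; 0.5hr RT; d2-cAMP and anti-cAMP-cryptate added; 1hr RT; 665/615 nm read.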

[17] = target: D(2) dopamine receptor (Homo sapiens) (UniProt P14416); test: Dopamine D2 receptor (DRD2) small molecule antagonists, cell-based qHTS assay (AID 1963595; active means well fitted inhibition curve with a large enough effect in the signal ratio in the repeat runs, with a control signal flat; the % refers to the signal ratio)
How it was run: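 Antagonist mode in DRD2-HEK293 cells: after compound addition with 0.1 mM Ro20-1724, cells received quinpirole (12 nM) and NKH477 (200 nM) for 30 min at room temperature; HTRF cAMP read after 1 h detection.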

[18] = target: 5-hydroxytryptamine receptor 2A (Homo sapiens) (UniProt P28223); test: 5-hydroxytryptamine receptor 2A (HTR2A) small molecule agonists, cell-based qHTS assay (AID 1963587); further: nearly all actives have a fitted effect of over 30% in size
How it was run: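 CHO cells stably expressing human HTR2A, plated 18 h, loaded with calcium dye 1 h at 37 C. Agonist mode: compounds added and intracellular calcium fluorescence recorded kinetically for 2 min at 1 sec intervals.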

[19] = target: D(2) dopamine receptor (Homo sapiens) (UniProt P14416); test: Dopamine D2 receptor (DRD2) small molecule agonists, cell-based qHTS assay (AID 1963594); further: nearly all actives have a fitted effect of over 35% in size
How it was run: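 HEK293 cells stably expressing human DRD2, pre-treated with PDE inhibitor Ro20-1724 (0.1 mM final) and compound 10 min at room temperature, then stimulated with NKH477 (200nM […]) for 30 min. cAMP read by HTRF (665/620 nm).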

Measured: Potency

Gonadotropin-releasing hormone receptor (Homo sapiens), sequence (P30968 whole entry, looked up): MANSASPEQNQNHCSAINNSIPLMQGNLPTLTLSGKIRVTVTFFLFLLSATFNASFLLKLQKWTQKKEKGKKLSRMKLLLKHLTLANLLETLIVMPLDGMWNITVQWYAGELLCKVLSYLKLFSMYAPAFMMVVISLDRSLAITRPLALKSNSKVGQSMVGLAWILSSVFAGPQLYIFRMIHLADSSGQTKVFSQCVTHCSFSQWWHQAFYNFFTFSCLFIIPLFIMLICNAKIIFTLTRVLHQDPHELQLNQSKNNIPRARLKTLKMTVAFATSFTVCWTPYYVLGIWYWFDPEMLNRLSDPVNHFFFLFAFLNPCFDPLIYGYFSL
5-hydroxytryptamine receptor 2A (Homo sapiens), sequence (P28223 whole entry, looked up): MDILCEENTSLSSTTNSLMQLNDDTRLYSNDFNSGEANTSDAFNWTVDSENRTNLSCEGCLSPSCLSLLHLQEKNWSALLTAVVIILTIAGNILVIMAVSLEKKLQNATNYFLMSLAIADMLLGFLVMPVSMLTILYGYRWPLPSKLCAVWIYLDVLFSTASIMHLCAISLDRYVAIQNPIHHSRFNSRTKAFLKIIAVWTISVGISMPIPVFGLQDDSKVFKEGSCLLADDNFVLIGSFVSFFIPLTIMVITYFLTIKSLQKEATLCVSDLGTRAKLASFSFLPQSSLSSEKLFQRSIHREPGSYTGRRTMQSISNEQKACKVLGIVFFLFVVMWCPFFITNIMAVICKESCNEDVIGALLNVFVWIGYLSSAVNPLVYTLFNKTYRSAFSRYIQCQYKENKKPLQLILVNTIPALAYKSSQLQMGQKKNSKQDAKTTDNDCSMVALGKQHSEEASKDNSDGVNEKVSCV
KiSS-1 receptor (Homo sapiens), sequence (Q969F8 whole entry, looked up): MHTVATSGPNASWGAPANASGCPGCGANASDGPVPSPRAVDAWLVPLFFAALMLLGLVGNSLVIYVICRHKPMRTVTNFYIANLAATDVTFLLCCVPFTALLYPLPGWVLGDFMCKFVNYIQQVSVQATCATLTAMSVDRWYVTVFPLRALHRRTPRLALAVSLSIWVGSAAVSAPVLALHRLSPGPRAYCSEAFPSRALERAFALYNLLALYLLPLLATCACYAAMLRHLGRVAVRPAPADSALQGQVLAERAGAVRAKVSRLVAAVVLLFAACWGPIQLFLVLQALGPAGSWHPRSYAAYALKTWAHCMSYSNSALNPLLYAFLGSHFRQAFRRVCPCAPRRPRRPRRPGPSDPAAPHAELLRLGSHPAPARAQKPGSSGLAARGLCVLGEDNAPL
Muscarinic acetylcholine receptor M1 (Homo sapiens), sequence (P11229 whole entry, looked up): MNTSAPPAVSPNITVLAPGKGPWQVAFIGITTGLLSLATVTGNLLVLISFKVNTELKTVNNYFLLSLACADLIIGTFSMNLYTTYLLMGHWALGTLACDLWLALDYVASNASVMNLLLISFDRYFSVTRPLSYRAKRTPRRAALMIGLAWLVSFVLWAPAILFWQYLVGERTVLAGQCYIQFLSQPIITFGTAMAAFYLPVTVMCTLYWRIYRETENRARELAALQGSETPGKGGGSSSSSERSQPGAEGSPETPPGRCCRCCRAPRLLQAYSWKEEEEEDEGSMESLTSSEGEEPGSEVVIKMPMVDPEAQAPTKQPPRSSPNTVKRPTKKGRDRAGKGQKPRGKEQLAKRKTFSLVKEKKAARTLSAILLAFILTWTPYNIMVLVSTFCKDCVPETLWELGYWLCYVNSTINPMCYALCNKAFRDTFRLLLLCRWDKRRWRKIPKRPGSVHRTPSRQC
Beta-2 adrenergic receptor (Homo sapiens), sequence (P07550 whole entry, looked up): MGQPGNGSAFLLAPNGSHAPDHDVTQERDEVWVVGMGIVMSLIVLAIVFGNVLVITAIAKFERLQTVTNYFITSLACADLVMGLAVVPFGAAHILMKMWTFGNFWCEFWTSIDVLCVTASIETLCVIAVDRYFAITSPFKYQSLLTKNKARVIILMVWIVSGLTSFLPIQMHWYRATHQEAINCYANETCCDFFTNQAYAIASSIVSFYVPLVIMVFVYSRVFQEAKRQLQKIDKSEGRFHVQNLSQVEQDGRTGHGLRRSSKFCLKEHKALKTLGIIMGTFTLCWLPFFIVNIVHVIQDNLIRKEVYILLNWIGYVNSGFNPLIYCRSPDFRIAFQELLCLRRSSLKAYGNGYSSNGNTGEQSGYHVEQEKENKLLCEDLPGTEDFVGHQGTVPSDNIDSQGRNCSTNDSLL
D(2) dopamine receptor (Homo sapiens), sequence (P14416 whole entry, looked up): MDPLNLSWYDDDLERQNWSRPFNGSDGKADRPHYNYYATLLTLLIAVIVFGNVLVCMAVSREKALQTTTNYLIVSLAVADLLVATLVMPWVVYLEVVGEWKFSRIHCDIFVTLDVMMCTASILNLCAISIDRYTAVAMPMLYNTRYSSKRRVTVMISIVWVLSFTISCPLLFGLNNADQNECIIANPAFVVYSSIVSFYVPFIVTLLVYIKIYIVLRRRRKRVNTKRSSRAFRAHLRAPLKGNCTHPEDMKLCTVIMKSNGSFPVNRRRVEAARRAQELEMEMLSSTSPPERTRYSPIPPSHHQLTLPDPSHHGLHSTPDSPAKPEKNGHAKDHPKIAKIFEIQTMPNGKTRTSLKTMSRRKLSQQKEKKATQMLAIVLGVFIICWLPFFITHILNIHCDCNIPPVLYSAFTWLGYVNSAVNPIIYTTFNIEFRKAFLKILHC

CCC(CO)(CO)COCC(CC)(CO)CO
inactive: [1] | [2] | [3] | [4] | [5] | [6] | [7] | [8] | [9] | [10] | [11] | [12] | [13] | [14] | [15] | [16] | [17]

CC(C)=CC(=O)C=C(C)C
inactive: [1] | [2] | [3] | [4] | [5] | [6] | [7] | [8] | [9] | [10] | [18] | [12] | [13] | [14] | [15] | [16]

CO[Si](CCCNc1ccccc1)(OC)OC
inactive: [1] | [2] | [3] | [4] | [5] | [6] | [7] | [8] | [9] | [10] | [11] | [18] | [12] | [13] | [14] | [15] | [16] | [19] | [17]

COc1cc(C(=O)OC(COCCC(C)C)CN2CCOCC2)cc(OC)c1OC (stereo unspecified)
inactive: [1] | [2] | [3] | [4] | [5] | [6] | [7] | [8] | [9] | [10] | [18] | [12] | [19] | [17]

CCCCOC(=O)C(C)Oc1ccc(Oc2ccc(C(F)(F)F)cn2)cc1 (stereo unspecified)
inactive: [1] | [2] | [3] | [4] | [5] | [6] | [7] | [8] | [9] | [10] | [11] | [18] | [13] | [14] | [15] | [16] | [17]

C=C(C)C(=O)OCC(C)(C)COC(=O)C(=C)C
inactive: [1] | [2] | [3] | [4] | [5] | [6] | [7] | [8] | [9] | [10] | [11] | [18] | [12] | [13] | [14] | [15] | [16] | [19] | [17]

CC(=O)C1CCCCC1=O (stereo unspecified)
inactive: [1] | [2] | [3] | [4] | [5] | [6] | [7] | [8] | [9] | [10] | [11] | [18] | [12] | [13] | [14] | [15] | [16] | [19] | [17]
